The source made the active and inactive calls. How the source made its calls: active means hit-call score of the fitted dose curve at least 0.9, where 1 is the maximum; inactive means score below 0.9.
Key:
[1] = read-out: Cytochrome P450 (CYP1A1), CYP1A1 (gene 1543); assay: LTEA_HepaRG_CYP1A1: Life Technologies and Expression Analysis (LTEA) Assay for Cytochrome P450 (CYP1A1) using HepaRG (AID 2283454); settings: mRNA level, 48 h; actives raise or lower the signal
In short: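 CYP1A1 transcript levels measured by Fluidigm qRT-PCR against three housekeeping genes, 48 h after chemical dosing of human HepaRG cells (highest concentration 100 uM, half-log steps, 0.5% DMSO vehicle). Gain or loss of signal fitted relative to DMSO.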

[2] = read-out: CFLAR gene, CFLAR (gene 8837); assay: LTEA_HepaRG_CFLAR: Life Technologies and Expression Analysis (LTEA) Assay for CFLAR gene using HepaRG (AID 2283455); settings: mRNA level, 48 h; actives raise or lower the signal
In short: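 Differentiated HepaRG cells in serum-free induction medium were exposed 48 h in duplicate to eight half-log concentrations up to 100 uM in 0.5% DMSO; mRNA measured by TaqMan qRT-PCR, normalized to ACTB, GAPDH, POLR2A; bidirectional fitting versus DMSO.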

[3] = read-out: Forkhead box O1 (FOXO1), FOXO1 (gene 2308); assay: LTEA_HepaRG_FOXO1: Life Technologies and Expression Analysis (LTEA) Assay for Forkhead box O1 (FOXO1) using HepaRG (AID 2283456); settings: mRNA level, 48 h; actives raise or lower the signal
In short: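 Differentiated HepaRG cells, in serum-free induction medium with 0.5% DMSO, exposed 48 h in duplicate to 8-point half-log series from 100 uM. FOXO1 mRNA measured by TaqMan qRT-PCR, normalized to ACTB, GAPDH, POLR2A; bidirectional fit versus DMSO.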

[4] = read-out: growth arrest and DNA damage 45 (GADD45A), GADD45A (gene 1647); assay: LTEA_HepaRG_GADD45A: Life Technologies and Expression Analysis (LTEA) Assay for growth arrest and DNA damage 45 (GADD45A) using HepaRG (AID 2283458); settings: mRNA level, 48 h; actives raise or lower the signal
In short: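 Differentiated HepaRG cells exposed 48 h in serum-free induction medium to 8 concentrations, top 100 uM in half-log steps, 0.5% DMSO. GADD45A mRNA quantified by qRT-PCR, normalized to ACTB, GAPDH and POLR2A; bidirectional fit versus DMSO.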

[5] = read-out: Forkhead box O3 (FOXO3), FOXO3 (gene 2309); assay: LTEA_HepaRG_FOXO3: Life Technologies and Expression Analysis (LTEA) Assay for Forkhead box O3 (FOXO3) using HepaRG (AID 2283459); settings: mRNA level, 48 h; actives raise or lower the signal
In short: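 Differentiated human HepaRG cells, 48 h post-plating, exposed in duplicate for 48 h in serum-free induction medium; 8-point half-log series from 100 uM in 0.5% DMSO. FOXO3 mRNA by TaqMan qRT-PCR, normalized to ACTB/GAPDH/POLR2A; bidirectional fit versus DMSO.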

[6] = read-out: ABC Transporter (ABCB1), ABCB1 (gene 5243); assay: LTEA_HepaRG_ABCB1: Life Technologies and Expression Analysis (LTEA) Assay for ABC Transporter (ABCB1) using HepaRG (AID 2283460); settings: mRNA level, 48 h; actives raise or lower the signal
In short: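 HepaRG cells exposed in duplicate for 48 h in serum-free induction medium to eight half-log concentrations up to 100 uM in 0.5% DMSO. ABCB1 mRNA quantified by qRT-PCR, normalised to ACTB, GAPDH and POLR2A; fitted bidirectionally versus DMSO.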

[7] = read-out: growth arrest and DNA damage 45 (GADD45B), GADD45B (gene 4616); assay: LTEA_HepaRG_GADD45B: Life Technologies and Expression Analysis (LTEA) Assay for growth arrest and DNA damage 45 (GADD45B) using HepaRG (AID 2283461); settings: mRNA level, 48 h; actives raise or lower the signal
In short: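 Transcript level quantified by Fluidigm TaqMan qRT-PCR with three housekeeping genes for normalization, analyzed for up- or down-regulation against 0.5% DMSO. HepaRG cultures dosed 48 h at eight half-log concentrations up to 100 uM, duplicates.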

[8] = read-out: ABC Transporter (ABCC3), ABCC3 (gene 8714); assay: LTEA_HepaRG_ABCC3: Life Technologies and Expression Analysis (LTEA) Assay for ABC Transporter (ABCC3) using HepaRG (AID 2283462); settings: mRNA level, 48 h; actives raise or lower the signal
In short: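 Transcript level by TaqMan qRT-PCR, normalised to three housekeeping genes, fitted in both directions relative to vehicle. Chemicals tested in duplicate at eight half-log concentrations up to 100 uM for 48 h on HepaRG cells (0.5% DMSO).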

[9] = read-out: ABC Transporter (ABCB11), ABCB11 (gene 8647); assay: LTEA_HepaRG_ABCB11: Life Technologies and Expression Analysis (LTEA) Assay for ABC Transporter (ABCB11) using HepaRG (AID 2283463); settings: mRNA level, 48 h; actives raise or lower the signal
In short: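 Differentiated human HepaRG cells in serum-free induction medium, dosed in duplicate for 48 h. Eight-point half-log series from 100 uM in 0.5% DMSO; ABCB11 mRNA by qRT-PCR, normalized to ACTB, GAPDH, POLR2A, fitted bidirectionally versus DMSO.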

[10] = CEETOX_H295R_TESTO: CeeTox H295R High-throughput Steroidogenesis Assay for Testosterone (TESTO) (AID 2283457); settings: actives raise or lower the signal
In short: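 Testosterone secreted into the medium over 48 h by H295R cells (maximum passage 10) was quantified by LC-MS/MS after MTBE extraction. Fitted in both directions against DMSO, with concentrations diluted until MTT viability was ≥70%.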

Measured: AC50

CC1(C)C(=O)N(Cl)C(=O)N1Cl
active: [1] 50 µM
not listed: [10]
inactive: all other assays above

CC[C@H](C)C(=O)O[C@H]1C[C@H](O)C=C2C=C[C@H](C)[C@H](CC[C@@H](O)C[C@@H](O)CC(=O)O)[C@H]21
active: [1] 9.15 µM
not listed: [10]
inactive: all other assays above

CCCCCCOC(=O)CC(CC(=O)OCCCCCC)(OC(=O)CCC)C(=O)OCCCCCC
not listed: [10]
inactive: all other assays above

CCCCC(CC)C(=O)OCCOCCOCCOC(=O)C(CC)CCCC (centres undefined)
inactive: all assays above

Cn1cc[nH]c1=S
active: [1] 37.4 µM
not listed: [10]
inactive: all other assays above

CC(=O)c1ccccc1
active: [1] 76.7 µM
not listed: [10]
inactive: all other assays above

O=C(NO)C1(NS(=O)(=O)c2ccc(Oc3ccc(F)cc3)cc2)CCOCC1
active: [8] 80.1 µM | [9] 82.8 µM
not listed: [10]
inactive: all other assays above

CCN(CC)C(=S)SSC(=S)N(CC)CC
active: [1] 51 µM
not listed: [8]
inactive: all other assays above

COc1cc2c(c(OC)c1OC)-c1ccc(OC)c(=O)cc1[C@@H](NC(C)=O)CC2
inactive: [10] | [4] | [5] | [7]
active: [1] 0.0575 µM | [2] 0.0663 µM | [3] 0.0309 µM | [6] 0.0797 µM | [8] 0.196 µM | [9] 0.0634 µM

O=S1(=O)CCCO1
not listed: [10]
inactive: all other assays above

C=CCc1cc(S(=O)(=O)c2ccc(O)c(CC=C)c2)ccc1O
active: [3] 79.6 µM | [5] 84.9 µM | [6] 89.1 µM | [9] 81.6 µM
inactive: all other assays above

CCCCCCCCCCCCCCO
active: [1] 50 µM
not listed: [10]
inactive: all other assays above

OCc1ccccc1
not listed: [10]
inactive: all other assays above

NC(=O)N(O)[C@@H]1COc2cc(OCc3ccccc3)ccc21
active: [1] 40.2 µM
not listed: [10]
inactive: all other assays above

CCn1nc(C)c2c1C(=O)NCC(c1ccc(O)cc1)=N2
active: [1] 40 µM
not listed: [10]
inactive: all other assays above

NC(N)=O
active: [1] 81.8 µM
not listed: [10]
inactive: all other assays above

O=C(O)c1cccc(C(=O)O)c1
active: [1] 50 µM
not listed: [10]
inactive: all other assays above

OC(CCl)CCl
active: [1] 50 µM
not listed: [10]
inactive: all other assays above

CCCCCCCCCC
active: [1] 50 µM
not listed: [10]
inactive: all other assays above

OC[C@H]1O[C@@H]2O[C@H]3[C@H](O)[C@@H](O)[C@@H](O[C@H]4[C@H](O)[C@@H](O)[C@@H](O[C@H]5[C@H](O)[C@@H](O)[C@@H](O[C@H]6[C@H](O)[C@@H](O)[C@@H](O[C@H]7[C@H](O)[C@@H](O)[C@@H](O[C@H]1[C@H](O)[C@H]2O)O[C@@H]7CO)O[C@@H]6CO)O[C@@H]5CO)O[C@@H]4CO)O[C@@H]3CO
active: [1] 26.2 µM
not listed: [10]
inactive: all other assays above

COCc1nnc(-c2ccc[n+]([O-])c2)n1-c1c(Cl)c(Cl)cc2[nH]c(=O)c(=O)[nH]c12
active: [1] 50 µM
not listed: [10]
inactive: all other assays above

CC(C)CCCCCCOC(=O)C1CCCCC1C(=O)OCCCCCCC(C)C (centres undefined)
active: [1] 75.6 µM | [4] 0.00316 µM
not listed: [10]
inactive: all other assays above

c1ccc(C(O[C@@H]2CCCN(CCc3ccc4c(c3)OCO4)C2)c2ccccc2)cc1
active: [1] 13.2 µM | [4] 89.2 µM | [5] 10.2 µM | [6] 83.9 µM | [7] 81.1 µM | [8] 30.1 µM | [9] 76.8 µM
inactive: [2] | [3]

CCOC(N)=O
active: [1] 50 µM
not listed: [10]
inactive: all other assays above

CCCc1ccccc1
not listed: [10]
inactive: all other assays above

CCCCOC(=O)c1ccccc1
not listed: [10]
inactive: all other assays above

CCCCCCCCN(C)C
not listed: [10]
inactive: all other assays above

NC(=O)N1c2ccccc2C=Cc2ccccc21
not listed: [10]
inactive: all other assays above

c1ccc2c(c1)-c1cccc3c1c-2cc1ccccc13
active: [1] 0.851 µM | [2] 10.6 µM | [3] 5.04 µM | [5] 4.9 µM | [6] 15.5 µM | [7] 11.3 µM | [8] 21 µM | [9] 15.1 µM
inactive: [4]

Cc1nc(-c2ccccn2)ncc1C(=O)Nn1cc(C)c2cc(F)ccc21
active: [1] 18.6 µM | [6] 2.77 µM | [9] 50 µM
not listed: [10]
inactive: all other assays above

O=C(O)c1cccc(C[C@@H]2COc3ccc(OCc4nc5cc(F)ccc5s4)cc3[C@@H]2O)c1
active: [1] 33.4 µM | [8] 79.3 µM | [9] 79.3 µM
not listed: [10]
inactive: all other assays above

NNC(=O)c1ccncc1
active: [1] 22 µM
not listed: [10]
inactive: all other assays above

CC(C)C(=O)Nc1ccc([N+](=O)[O-])c(C(F)(F)F)c1
inactive: [5] | [6] | [7] | [8]
active: [1] 11.3 µM | [2] 50 µM | [3] 50 µM | [4] 67.9 µM | [9] 25.3 µM

CCc1cccc(CC)c1N
active: [1] 50 µM
not listed: [10]
inactive: all other assays above

— PubChem BioAssay (EPA / NIEHS)
